# From PubChem
# A3G deaminase: APOBEC3G DNA deaminase inhibitors, primary screen, biochemical, fluorescence, single-stranded DNA substrate, uHTS; DNA dC->dU-editing enzyme APOBEC-3G (Homo sapiens), Q9HC16; recombinant A3G, ssDNA deamination FAM/TAMRA fluorescence; inhibition, % at 20 µM; 330,000 compounds, 0.28% hits; AID 493012, 2011;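 active = inhibition of at least 40% at 20 µM, with no more than 30% in the related APOBEC3A deaminase screen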;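 note: plate controls were DMSO wells with A3G for no effect and wells lacking A3G enzyme for full effect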
# A3A deaminase: APOBEC3A ssDNA deaminase inhibitors, primary screen, selectivity assay for APOBEC3G inhibitor project, biochemical, FAM/TAMRA oligo cleavage fluorescence. DNA dC->dU-editing enzyme APOBEC-3A (Homo sapiens), P31941. recombinant A3A, FAM/TAMRA ssDNA deamination fluorescence. 330,000 compounds, 0.41% hits. AID 493011, 2011. inhibition, % at 20 µM;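 active = at least 40% inhibition at 20 µM here, with at most 30% in a related deaminase screen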;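 note: plate controls were A3A with DMSO for no effect and wells lacking A3A enzyme for full effect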
# PHOSPHO1 inh: PubChem AID 1565; Phosphoethanolamine/phosphocholine phosphatase (Homo sapiens), Q8TCT1; recombinant PHOSPHO1, absorbance phosphatase assay; inhibition, % at 13.3 µM; 290,000 compounds, 1.1% hits; in the data active = inhibition above about 60%
# Target sequence (Q8TCT1 whole entry, looked up): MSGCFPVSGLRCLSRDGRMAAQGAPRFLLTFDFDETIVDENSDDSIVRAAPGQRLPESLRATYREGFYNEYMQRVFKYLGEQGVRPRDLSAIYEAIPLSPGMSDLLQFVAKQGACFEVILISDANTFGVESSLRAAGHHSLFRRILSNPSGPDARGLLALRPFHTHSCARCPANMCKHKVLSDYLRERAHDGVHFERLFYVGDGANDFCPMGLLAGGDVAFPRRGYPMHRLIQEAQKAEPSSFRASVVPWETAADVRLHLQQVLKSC
# rCAG RNA binder: binders of r(CAG) RNA repeats, primary screen, biochemical, fluorescence; 370,000 compounds, 1.3% hits; r(CAG) RNA repeat, TO-PRO-1 dye displacement fluorescence; inhibition, % at 3 µM; AID 651821, 2012;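 active = inhibition above the plate cutoff, the mean of all test compounds on that plate plus 3 SD, cut at about 35% in these data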;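 note: 0% = DMSO alone and 100% = 100 µM mitoxantrone as full dye displacement; higher means more dye released from RNA so lower well fluorescence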
# aDG glyco up: activators of alpha-DG glycosylation, primary screen, uHTS, Pro5-aDG cells, AlphaScreen; activation, % at 10 µM; 360,000 compounds, 0.22% hits; alpha-DG glycosylation AlphaScreen (IIH6); 0% Pro5, 100% B10-LARGE cell signal;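 active = activation of at least 8% versus controls, or a plate z-score of at least 8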;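 note: Pro5 are CHO cells carrying HIG-tagged alpha-DG that lacks glycosylation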
# ALR inh: inhibitors of human ALR sulfhydryl oxidase, primary screen, biochemical, H2O2 detection, HRP-luminol luminescence, single point; FAD-linked sulfhydryl oxidase ALR (Homo sapiens), P55789; 290,000 compounds, 3.8% hits; purified ALR, DTT oxidation; inhibition, % (no concentration beside the values);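 active = mean replicate inhibition above about 79%, with every replicate also reaching it, limit read from the data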
# Target sequence (P55789 whole entry, looked up): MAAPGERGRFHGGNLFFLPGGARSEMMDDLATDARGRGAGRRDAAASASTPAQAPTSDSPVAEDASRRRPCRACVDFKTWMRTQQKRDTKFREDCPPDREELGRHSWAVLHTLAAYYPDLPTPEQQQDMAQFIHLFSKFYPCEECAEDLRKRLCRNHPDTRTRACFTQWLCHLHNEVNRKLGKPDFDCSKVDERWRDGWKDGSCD
# rCAG bind conf: small molecules binding CAG repeat RNA – biochemical, fluorescence, confirmation; inhibition, % at 3 µM; shares compounds with rCAG RNA binder; 4,300 compounds, 70% hits; AID 652065, 2013; r(CAG) RNA repeat, TO-PRO-1 dye displacement fluorescence;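 active = inhibition above a per-plate cutoff, the mean inhibition of sample wells plus 3 SD, cut at about 35% in these data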;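 note: loss of TO-PRO-1 fluorescence as compound displaces dye from 1x1 AA loop RNA; 0% = DMSO only wells and 100% = 100 µM mitoxantrone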
# dCAG dye counter: displacement of TO-PRO-1 from CAG DNA duplex, counter-screen for rCAG RNA repeat binder project, biochemical, fluorescence, TO-PRO-1 dye, d(CAG) DNA oligo | shares compounds with rCAG RNA binder | d(CAG) DNA oligo TO-PRO-1 dye displacement | inhibition, % at 3 µM | 4,300 compounds, 94% hits | AID 652068, 2013;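 active = inhibition above its plate's cutoff, the mean test-well inhibition plus 3 SD, cut at about 4.8% in these data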;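 note: 0% = DNA dye mix with DMSO and 100% = 100 µM mitoxantrone; hits displace the dye from DNA and so lower well fluorescence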
# Starred values were filed as active, the others as inactive; . = not tested or not shown. This is a sample that favours compounds with a hit; in the whole collection about 5.4% have one here.
SMILES,A3G deaminase,A3A deaminase,PHOSPHO1 inh,rCAG RNA binder,aDG glyco up,ALR inh,rCAG bind conf,dCAG dye counter
CNc1snc(C)c1C(=O)OCC(=O)Nc1ccc(C)cc1F,13,-1,.,6,2,.,.,.
N#Cc1ccc(COC(=O)CSc2nnc(C3CCCCC3)n2N)cc1,-3,3,33,-5,0,3,.,.
CS(=O)(=O)c1cccc(OCCCN2CCC(C(O)(c3ccccc3)c3ccccc3)CC2)c1,.,.,.,0,.,.,.,.
O=C(COC(=O)c1ccccc1)Nc1ncc([N+](=O)[O-])s1,77,81,.,60*,0,10,70*,37*
CCc1nnc(NS(=O)(=O)c2ccc(NC(=O)Nc3ccc(OC)cc3)cc2)s1,-7,-4,.,54*,0,.,25,6.9*
CC(=O)c1ccccc1Oc1cc(NN2CCCCC2)c([N+](=O)[O-])cc1[N+](=O)[O-],-12,19,-41,13,0,.,.,.
CCOc1ccc(C(=O)/C=C/Nc2ccc(S(=O)(=O)Nc3onc(C)c3C)cc2)cc1,-5,-3,23,42*,0,13,64*,25*
COc1ccc(S[C@]2(C(=O)NCc3ccccc3)CC(=O)N[C@@H]2c2ccc(OC)cc2)cc1,.,.,.,1,.,.,.,.
O=C(Nc1ccncc1)C1COc2ccccc2O1 (configuration not stated),-2,-3,26,-4,0,-3,.,.
FC(F)(F)c1ccccc1Cc1c(-c2ccc(Cl)cc2)nc2ccc(Br)cn12,.,.,.,64*,0,.,14,3
CC(C)NC(=O)c1onc(CSc2ccc(F)c(F)c2)c1C(=O)O,-4,3,-66,9,0,2,.,.
O=C(CSc1cc([N+](=O)[O-])cc(S(=O)(=O)Cc2ccccc2)c1)NC1CC1,-6,2,-3,56*,0,-8,5,5.6*
O=c1c2c(C(F)(F)F)cc(C(F)(F)F)nc2[nH]n1-c1ccccc1,-3,-2,8,6,0,26,.,.
COc1ccc2c(c1)CNC2CS(=O)(=O)NCC(C)C (configuration not stated),.,.,.,7,.,.,.,.
COC(=O)[C@]12C[C@H](CC(=O)N3CCSCC3)C(=O)N(CCc3ccc(OC)c(OC)c3)C1=C[C@H](COCc1ccccc1)O[C@@H]2C,.,.,.,6,.,.,.,.
C/C(=N\NC(=O)Cc1cccs1)c1ccco1,.,.,.,6,.,.,.,.
Cc1nc2ccc(S(=O)(=O)NC(C(=O)NCc3ccc4c(c3)OCO4)C(C)C)cc2s1 (configuration not stated),1,1,-4,2,0,-37,.,.
NC(=O)c1sc2nc3c(c(-c4ccco4)c2c1N)CCC3,19,9,51,43*,0,-21,4,4
CC1CCCN(C(=O)c2cccc(S(=O)(=O)Nc3cc(C(F)(F)F)ccc3Cl)c2)C1 (configuration not stated),.,.,3,62*,0,53,60*,27*
COc1ccccc1C(C)NC(=O)CCC(=O)N1CCN(S(=O)(=O)c2ccc(Cl)cc2)CC1 (configuration not stated),.,.,.,1,0,.,.,.
O=C(NC1CCCCN(Cc2ccc(Cl)cc2)C1=O)c1cccc([N+](=O)[O-])c1 (configuration not stated),.,.,.,4,.,.,.,.
O=C(Nn1c(O)c(C=C2N=c3ccccc3=N2)sc1=S)c1ccccc1Cl,-1,0,79*,63*,0,40,33,11*
Cc1ccc(CN2CCCCC(NC(=O)Nc3cccc([N+](=O)[O-])c3)C2=O)cc1 (configuration not stated),.,.,.,8,.,.,.,.
CN1C(=O)Cc2cc(S(=O)(=O)NCc3cccs3)ccc21,-4,4,44,4,0,11,.,.
CCC(=O)N1CCc2cc(Br)c(S(=O)(=O)N3CCCC(C(=O)NC(C)(C)C)C3)cc21 (configuration not stated),.,.,.,6,.,.,.,.
SMILES,A3G deaminase,A3A deaminase,PHOSPHO1 inh,rCAG RNA binder,aDG glyco up,ALR inh,rCAG bind conf,dCAG dye counter
Cc1[nH]nc(N)c1N=Nc1ccc(Br)cc1,-10,-3,21,6,.,-1,.,.
CN(C)c1ncnc2c1C(c1ccccc1)C(C)(C)O2 (configuration not stated),.,.,.,2,0,.,.,.
COc1ccc(OCc2nn3c(-c4cccc(OC)c4)nnc3s2)cc1,-4,2,18,0,0,-6,.,.
O=C1N(c2ccccc2)C[C@@H]2C[C@@H](c3cccs3)N3CCC[C@@]123,3,4,37,2,0,-28,.,.
O=C(O)CN1C(=O)/C(=C/c2ccc(SCc3ccccc3)o2)SC1=S,.,.,56,41*,0,.,59*,31*
O=C(OC12CCCN(C1)/C(=C/c1cccc(Cl)c1)C2)c1ccc(Cl)cc1 (configuration not stated),.,.,.,3,.,.,.,.
COc1ccccc1/C=C1\SC(=S)N(CCC(=O)Nc2ccc(C(=O)O)c(O)c2)C1=O,-3,-3,34,91*,0,59,85*,59*
Cc1cccc(NC(=O)CSc2nc3nc(C)cc(C)c3c(=O)[nH]2)c1,-1,6,16,5,0,44,.,.
C/C(=N\Nc1cccc(C(=O)O)c1)c1ccc(Cl)s1,-8,18,-7,42*,0,98*,21,4
C/C(CC(=O)N1CCN(C=O)CC1)=N\NC(=O)c1cc2ccccc2cc1O,3,1,3,53*,0,-46,22,9.2*
COC(=O)c1sc(N2C(=O)C(O)=C(C(=O)c3ccc(C)o3)C2c2cc(OC)ccc2OC)nc1C (configuration not stated),-3,0,15,44*,1,7,60*,18*
